# Only some compounds are listed: those with a hit (about 11% of all), similar ones and a draw of the others.
# HP1b chromo inh: blocks HP1-beta chromodomain binding to methylated histone tails. P83916. AlphaScreen HP1-beta / biotin-H3K9me3 peptide binding. Potency, µM (top dose mostly 114 µM), hits mostly inhibitors. 390,000 tested, 0.56% active. AID 540317; note: nearly all actives have a fitted effect of over 70% in size
# Target sequence (P83916 whole entry, looked up): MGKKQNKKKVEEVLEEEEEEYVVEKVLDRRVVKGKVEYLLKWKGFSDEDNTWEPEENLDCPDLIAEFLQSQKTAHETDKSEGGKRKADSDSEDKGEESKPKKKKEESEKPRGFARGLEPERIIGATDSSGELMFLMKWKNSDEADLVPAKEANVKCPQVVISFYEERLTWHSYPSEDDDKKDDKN
#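 HP1-beta protein (50 nM final) preincubated 30 min at room temperature with biotinylated H3(1-18)K9me3 peptide (50 nM) in PBS pH 7.4, 0.01% Tween-20, then compound added for 30 min. AlphaScreen streptavidin donor/nickel chelate acceptor beads (10 ug/mL final), 30 min dark, luminescence read.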
# JMJD2A Tudor: JMJD2A Tudor domain (human) inhibition | O75164 | AlphaScreen JMJD2A-Tudor / H3K4me3 peptide binding | Potency, µM (series often up to 114 µM), usual class: inhibitors | 390,000 tested, 4.4% active | AID 504339; note: nearly all actives have a fitted effect of over 50% in size
# L3MBTL1 inh: inhibitors of human L3MBTL1; AID 485360; AlphaScreen L3MBTL1–H3K9me1 peptide binding; Potency, µM (series often up to 57.1 µM), usual class: inhibitors; 230,000 tested, 0.66% active; Q9Y468; note: nearly all actives have a fitted effect of over 60% in size
#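 Read-out is AlphaScreen signal from streptavidin donor and nickel chelate acceptor beads (10 ug/mL final each) bridging L3MBTL1 (50 nM) and biotinylated K9-monomethylated H3(1-15) peptide (75 nM), after 30 min compound exposure at room temperature.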
# G9a block: G9a (human) methyltransferase inhibition; Q96KQ7; G9a H3K9 monomethylation, AlphaScreen, 2 h; Potency, µM (series often up to 102 µM), hits mostly inhibitors; 350,000 tested, 8.8% active; AID 504332; note: nearly all actives have a fitted effect of over 75% in size
# Target sequence (Q96KQ7 913-1193 limits assumed): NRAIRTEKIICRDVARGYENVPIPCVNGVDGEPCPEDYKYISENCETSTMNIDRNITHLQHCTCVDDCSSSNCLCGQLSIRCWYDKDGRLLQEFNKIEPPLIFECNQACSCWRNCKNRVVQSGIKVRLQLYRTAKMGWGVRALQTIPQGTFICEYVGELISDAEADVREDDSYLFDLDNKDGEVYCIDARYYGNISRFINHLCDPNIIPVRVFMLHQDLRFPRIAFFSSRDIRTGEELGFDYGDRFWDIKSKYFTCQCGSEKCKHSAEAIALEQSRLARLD
#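 Compounds were preincubated with 20 nM G9a for 15 min, after which biotinylated H3K9 peptide (500 nM) and SAM (20 uM) started a 2 h room-temperature reaction. Monomethylated product was quantified by antibody-based AlphaScreen chemiluminescence.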
# BAZ2B inh: inhibitors of human BAZ2B bromodomain. AlphaScreen BAZ2B-H3K14Ac peptide displacement. Potency, µM (doses to about 114 µM), most hits filed as inhibitors. 360,000 tested, 4.4% active. Q9UIF8; note: nearly all actives have a fitted effect of over 60% in size
#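 In this displacement format the biotinylated H3(5-23) peptide acetylated at Lys14 serves as ligand at 50 nM, with BAZ2B at 50 nM in PBS pH 7.4 containing 0.01% Tween-20. Donor and acceptor beads are 10 ug/mL final.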
# A number is an active result; . = inactive; ? = inconclusive; / = no result given; ! = not confirmed by another sample; [ ] = remark or other dose. Calls come from the whole dose curve; as a rule, active = well fitted inhibition curve with a large enough effect; inconclusive = small, poorly fitted or top-dose-only effect; inactive = no such curve, though single readings can be large or run the other way.
SMILES,HP1b chromo inh,JMJD2A Tudor,L3MBTL1 inh,G9a block,BAZ2B inh
CCCCN(C(=O)c1cc(Cl)nc2ccccc12)c1c(N)n(CCCC)c(=O)[nH]c1=O,.,.,.,56µM,.
CC1Cc2cc(/C(O)=C3/C(=O)C(=O)N(CCN4CCOCC4)C3c3ccc(N(C)C)cc3)ccc2O1 (centres undefined),.,.,/,?,.
Cc1ccc(S(=O)(=O)NNc2ccccc2)c(C)c1,.,5µM,.,1µM,56µM
Oc1ccc(-c2csc(Nc3ccccn3)n2)c(O)c1,.,.,.,45µM,.
COc1ccc(C(CC(=O)O)NC(=O)COc2ccccc2)cc1OC (centres undefined),.,.,.,79.4µM,.
COc1cc2c(cc1OC)CN(C(=O)CCNC(=O)c1ccc(Br)cc1)CC2,.,.,.,?,.
CC(=O)Nc1ccc(-c2ccc3nnc(C)n3n2)cc1,.,.,/,.,.
O=S(=O)(c1ccc(Cl)cc1)c1nc(-c2ccco2)oc1SCc1ccc(F)cc1,.,.,/,?,.
CC(=O)Nc1ccc(NC(=O)c2cc(S(=O)(=O)N3CCCCC3)ccc2N2CCOCC2)cc1,.,.,/,/,/
C=CCN(c1ccccc1)S(=O)(=O)c1cccc(C(=O)NNC(=O)c2ccccc2O)c1,.,89µM,.,.,.
Oc1cc(O)c2c(c1)O[C@H](c1ccc(O)c(O)c1)[C@@H](O)C2,.,.,/,28µM!,.
NC(=O)c1sc2nc(N3CCCCC3)c3c(c2c1N)CCCC3,.,.,.,35µM,?
O=C1COc2ccc(C(=O)COC(=O)c3ccc([N+](=O)[O-])cc3Cl)cc2N1,.,.,.,40µM,.
N/C(=N\OS(=O)(=O)c1ccc2ccccc2c1)c1cccnc1,.,.,.,?,?
O=C(NCc1ccccc1)/C(=C/c1ccco1)NC(=O)c1ccco1,.,.,/,35µM,.
CC(C)(C)c1nnc(N/N=C/c2ccccc2O)n(N)c1=O,.,22µM,16µM,.,20µM
COc1ccc(N2C(=O)CC(NCC#N)C2=O)cc1 (centres undefined),.,.,.,28µM,.
CC(=O)N1CCN(c2ccc(NC(=O)/C=C/c3ccccc3)cc2)CC1,.,.,.,.,.
O=C(CCN1C(=O)c2ccc([N+](=O)[O-])cc2C1=O)Nc1ccc(O)cc1C(=O)O,.,.,/,50µM,.
CC1=Nc2ccccc2/C1=C/c1c(N)n2c(S(=O)(=O)C(C)C)nsc2nc1=O,.,.,/,.,?
Cc1cccnc1Nc1nc(-c2ccc(O)cc2O)cs1,.,14µM,.,6.3µM,?
CCCCOc1ccccc1C1NC(=O)NC(C)=C1C(=O)OCc1ccco1 (centres undefined),.,.,.,22µM,.
COc1ccc2c(c1)-c1nc(NC(=O)c3ccc(C)cc3)sc1CC2,.,.,/,.,.
CCCC1=Nc2cc(C(=O)NC3CCCCC3)ccc2Sc2ccc(C)cc21,.,.,/,.,.
O=C(NC(=S)N1CCN(C2CCCCC2)CC1)c1ccccc1,.,.,.,50µM,.
SMILES,HP1b chromo inh,JMJD2A Tudor,L3MBTL1 inh,G9a block,BAZ2B inh
Cc1ccc(C)c(NC(=O)C2CCCN2S(=O)(=O)c2ccc3c(c2)CCCC(=O)N3)c1 (centres undefined),.,.,/,.,.
CC(=O)N1CCn2c3c(c4cc(C)ccc42)CCCC31 (centres undefined),.,.,.,.[12.7 µM],35.5µM
CCc1ccc(NC(=O)CSc2nc(=O)n(Cc3ccncc3)c3c2CCC3)cc1,.,.,/,.,.
Fc1ccc(CNC(=S)Nc2cccc(C(F)(F)F)c2)cc1,.,.,.,.,.
Cc1ccc(/C=N/n2c(-c3ccco3)n[nH]c2=S)cc1,56µM,10µM,.,0.63µM,?
CC(C)CCNC(=O)CN(C(=O)CCC(=O)Nc1nccs1)C1CCCCC1,.,.,/,.,.
COc1cccc(SCC(=O)N2CCN(c3ccccc3)CC2)c1,.,.,/,.,.
O=C(NC1CCCCC1)N(Cc1nc2ccccc2c(=O)[nH]1)C1CCCCC1,.,.,.,28µM,?
O=C(N/N=C/c1cc([N+](=O)[O-])ccc1O)C12CC3CC(CC(C3)C1)C2,.,.,.,.,.
O=C(CSc1n[nH]c(-c2ccncc2)n1)NC1CCS(=O)(=O)C1 (centres undefined),.,89.1µM,.,?,.
COc1ccccc1CNc1ccnc(-c2ccc(N(C)C)cc2)n1,/,/,/,.[0.501 µM],/

# Source: PubChem BioAssay
